Data: the supplement of paper PMC10849652
About 8,800 targets were measured; listed, in parts, are those with a hit and a random draw of the rest. About 0.5% of all pairs of compound and target were hits.

Compound: CCCS(=O)(=O)Nc1ccc(F)c(C(=O)c2c[nH]c3ncc(-c4ccc(Cl)cc4)cc23)c1F [vemurafenib]
Assay: log2 fold change, soluble protein after heating vs DMSO (PISA); higher = thermal stabilisation; K562 lysate, 10 uM; active = over 0.2 and 3.5 SD of the protein, either way, in both replicates (recomputed)
Outline: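 Dounce homogenisation of K562 pellets in PBS pH 7.4 with 1 mM MgCl2 produced a crude extract, used at 1 mg/mL protein. Exposure to 10 μM compound lasted 30 min, and aliquots were then heated for 3 min across 48°C-58°C, pooled and brought to 0.5% NP-40 at 4°C. The supernatant after 21,000xg for 90 min was quantified by TMTpro 16plex LC-MS/MS with channel sums equalised. Duplicate values are given as log-two fold change in thermal stability relative to solvent controls.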

Sequence of UniProt P04181 (P04181 whole entry, looked up): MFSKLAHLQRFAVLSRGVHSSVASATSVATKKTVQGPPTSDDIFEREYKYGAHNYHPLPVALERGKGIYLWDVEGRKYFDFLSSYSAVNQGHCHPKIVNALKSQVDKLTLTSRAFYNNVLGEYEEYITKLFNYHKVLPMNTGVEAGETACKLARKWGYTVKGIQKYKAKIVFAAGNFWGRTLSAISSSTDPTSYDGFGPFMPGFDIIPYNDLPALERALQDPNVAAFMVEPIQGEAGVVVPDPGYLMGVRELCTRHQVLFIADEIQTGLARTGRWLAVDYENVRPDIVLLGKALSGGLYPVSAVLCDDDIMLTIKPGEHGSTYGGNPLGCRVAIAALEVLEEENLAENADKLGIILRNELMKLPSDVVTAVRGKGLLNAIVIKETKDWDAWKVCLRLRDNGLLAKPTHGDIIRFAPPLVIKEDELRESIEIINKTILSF
Sequence of UniProt P49757 (P49757 whole entry, looked up): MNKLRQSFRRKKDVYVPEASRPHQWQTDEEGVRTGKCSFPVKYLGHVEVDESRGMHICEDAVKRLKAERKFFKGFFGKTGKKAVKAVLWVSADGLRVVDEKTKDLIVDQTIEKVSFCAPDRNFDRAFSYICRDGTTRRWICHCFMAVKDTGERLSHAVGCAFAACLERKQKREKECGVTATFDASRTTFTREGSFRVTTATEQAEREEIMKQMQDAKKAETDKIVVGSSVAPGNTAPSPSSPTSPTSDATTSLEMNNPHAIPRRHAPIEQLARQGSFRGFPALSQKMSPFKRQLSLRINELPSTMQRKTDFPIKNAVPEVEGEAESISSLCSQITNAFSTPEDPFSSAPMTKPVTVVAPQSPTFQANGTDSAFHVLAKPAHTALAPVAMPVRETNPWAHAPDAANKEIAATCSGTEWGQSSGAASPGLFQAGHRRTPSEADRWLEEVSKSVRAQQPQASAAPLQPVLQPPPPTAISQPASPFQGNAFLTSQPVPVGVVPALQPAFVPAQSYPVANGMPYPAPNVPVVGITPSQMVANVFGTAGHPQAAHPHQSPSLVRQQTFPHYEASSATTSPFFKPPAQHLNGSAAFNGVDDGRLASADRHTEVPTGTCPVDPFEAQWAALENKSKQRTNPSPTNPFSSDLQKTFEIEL
Sequence of UniProt Q9UDX5 (Q9UDX5 whole entry, looked up): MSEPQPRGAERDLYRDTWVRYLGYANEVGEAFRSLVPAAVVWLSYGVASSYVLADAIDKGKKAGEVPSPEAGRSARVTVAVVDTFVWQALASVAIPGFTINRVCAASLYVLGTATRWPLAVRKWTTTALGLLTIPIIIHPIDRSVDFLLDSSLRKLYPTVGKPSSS
Sequence of UniProt O60313 (O60313 whole entry, looked up): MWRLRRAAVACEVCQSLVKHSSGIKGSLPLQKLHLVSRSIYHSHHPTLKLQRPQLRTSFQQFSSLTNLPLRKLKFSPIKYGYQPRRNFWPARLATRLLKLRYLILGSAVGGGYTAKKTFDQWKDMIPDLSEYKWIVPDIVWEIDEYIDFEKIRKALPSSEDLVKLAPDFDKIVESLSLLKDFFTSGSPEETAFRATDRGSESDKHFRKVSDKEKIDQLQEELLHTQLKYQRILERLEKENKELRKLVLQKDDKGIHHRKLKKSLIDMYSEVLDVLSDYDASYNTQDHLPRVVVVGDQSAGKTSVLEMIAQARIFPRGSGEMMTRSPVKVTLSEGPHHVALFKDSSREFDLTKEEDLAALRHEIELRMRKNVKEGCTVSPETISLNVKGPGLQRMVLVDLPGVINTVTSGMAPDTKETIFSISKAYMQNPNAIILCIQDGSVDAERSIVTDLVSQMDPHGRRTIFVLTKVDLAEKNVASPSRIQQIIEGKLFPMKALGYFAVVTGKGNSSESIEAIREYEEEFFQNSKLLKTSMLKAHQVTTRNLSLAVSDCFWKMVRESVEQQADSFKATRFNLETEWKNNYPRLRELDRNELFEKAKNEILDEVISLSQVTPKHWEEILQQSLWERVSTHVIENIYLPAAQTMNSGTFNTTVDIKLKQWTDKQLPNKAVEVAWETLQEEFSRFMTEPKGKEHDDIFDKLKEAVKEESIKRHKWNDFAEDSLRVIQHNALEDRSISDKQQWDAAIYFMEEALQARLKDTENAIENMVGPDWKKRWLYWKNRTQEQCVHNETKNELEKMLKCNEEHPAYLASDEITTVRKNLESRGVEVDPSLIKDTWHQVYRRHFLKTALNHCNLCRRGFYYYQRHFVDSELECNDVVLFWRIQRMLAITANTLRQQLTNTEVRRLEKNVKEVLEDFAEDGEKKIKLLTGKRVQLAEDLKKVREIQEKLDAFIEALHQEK
Sequence of UniProt Q8WUM0 (Q8WUM0 whole entry, looked up): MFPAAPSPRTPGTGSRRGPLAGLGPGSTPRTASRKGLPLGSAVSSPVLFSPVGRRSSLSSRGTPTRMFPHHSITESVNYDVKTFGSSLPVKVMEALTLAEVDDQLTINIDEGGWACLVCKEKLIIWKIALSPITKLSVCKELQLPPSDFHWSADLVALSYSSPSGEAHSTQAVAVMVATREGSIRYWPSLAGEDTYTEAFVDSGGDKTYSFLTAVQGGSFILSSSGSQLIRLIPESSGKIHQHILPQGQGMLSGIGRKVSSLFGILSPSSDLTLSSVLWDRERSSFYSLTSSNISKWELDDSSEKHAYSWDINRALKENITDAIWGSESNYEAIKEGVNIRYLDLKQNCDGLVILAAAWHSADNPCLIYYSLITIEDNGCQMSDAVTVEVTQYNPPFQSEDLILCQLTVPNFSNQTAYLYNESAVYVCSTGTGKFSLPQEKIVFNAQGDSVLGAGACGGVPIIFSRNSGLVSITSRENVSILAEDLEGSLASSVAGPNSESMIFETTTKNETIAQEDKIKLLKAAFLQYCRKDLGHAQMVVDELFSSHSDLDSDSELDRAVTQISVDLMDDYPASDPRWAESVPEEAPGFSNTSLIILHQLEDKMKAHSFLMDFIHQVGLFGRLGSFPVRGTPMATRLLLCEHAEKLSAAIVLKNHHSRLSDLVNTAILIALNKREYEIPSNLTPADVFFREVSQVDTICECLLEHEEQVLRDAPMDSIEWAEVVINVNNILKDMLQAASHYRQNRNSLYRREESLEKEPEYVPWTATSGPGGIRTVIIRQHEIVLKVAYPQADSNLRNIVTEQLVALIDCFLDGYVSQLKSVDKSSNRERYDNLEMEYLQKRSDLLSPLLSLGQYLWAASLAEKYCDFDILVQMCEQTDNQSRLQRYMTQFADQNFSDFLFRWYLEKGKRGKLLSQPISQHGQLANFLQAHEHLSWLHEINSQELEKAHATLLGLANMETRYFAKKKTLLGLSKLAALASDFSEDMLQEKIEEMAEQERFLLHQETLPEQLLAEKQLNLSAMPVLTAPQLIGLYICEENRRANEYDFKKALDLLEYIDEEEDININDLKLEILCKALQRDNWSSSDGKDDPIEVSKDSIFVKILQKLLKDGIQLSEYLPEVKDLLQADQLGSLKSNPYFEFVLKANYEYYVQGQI
Sequence of UniProt Q96I59 (Q96I59 whole entry, looked up): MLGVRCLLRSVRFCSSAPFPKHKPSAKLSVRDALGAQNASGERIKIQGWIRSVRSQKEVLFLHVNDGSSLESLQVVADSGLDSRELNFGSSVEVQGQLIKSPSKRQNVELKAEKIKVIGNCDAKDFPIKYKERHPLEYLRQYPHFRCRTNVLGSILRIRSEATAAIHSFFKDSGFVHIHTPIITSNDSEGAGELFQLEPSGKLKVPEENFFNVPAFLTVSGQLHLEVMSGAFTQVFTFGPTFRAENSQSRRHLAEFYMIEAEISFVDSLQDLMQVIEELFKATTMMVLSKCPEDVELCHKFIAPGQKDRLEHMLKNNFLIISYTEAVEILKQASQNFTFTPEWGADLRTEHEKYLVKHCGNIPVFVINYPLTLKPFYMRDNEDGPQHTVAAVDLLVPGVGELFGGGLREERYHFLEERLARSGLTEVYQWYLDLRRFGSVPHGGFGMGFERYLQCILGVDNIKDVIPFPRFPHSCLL
Sequence of UniProt Q9ULX3 (Q9ULX3 whole entry, looked up): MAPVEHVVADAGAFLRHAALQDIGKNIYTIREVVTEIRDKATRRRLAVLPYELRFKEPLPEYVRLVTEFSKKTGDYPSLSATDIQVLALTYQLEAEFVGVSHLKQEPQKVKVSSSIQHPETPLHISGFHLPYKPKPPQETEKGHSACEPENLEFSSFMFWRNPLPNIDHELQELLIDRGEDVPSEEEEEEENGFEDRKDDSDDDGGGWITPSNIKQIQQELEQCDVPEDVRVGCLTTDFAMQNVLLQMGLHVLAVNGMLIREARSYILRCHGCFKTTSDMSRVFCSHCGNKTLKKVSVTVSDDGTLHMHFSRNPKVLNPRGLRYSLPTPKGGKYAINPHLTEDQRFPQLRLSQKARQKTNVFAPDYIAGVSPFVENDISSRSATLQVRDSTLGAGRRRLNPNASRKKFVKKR
Sequence of UniProt Q9Y6R0 (Q9Y6R0 whole entry, looked up): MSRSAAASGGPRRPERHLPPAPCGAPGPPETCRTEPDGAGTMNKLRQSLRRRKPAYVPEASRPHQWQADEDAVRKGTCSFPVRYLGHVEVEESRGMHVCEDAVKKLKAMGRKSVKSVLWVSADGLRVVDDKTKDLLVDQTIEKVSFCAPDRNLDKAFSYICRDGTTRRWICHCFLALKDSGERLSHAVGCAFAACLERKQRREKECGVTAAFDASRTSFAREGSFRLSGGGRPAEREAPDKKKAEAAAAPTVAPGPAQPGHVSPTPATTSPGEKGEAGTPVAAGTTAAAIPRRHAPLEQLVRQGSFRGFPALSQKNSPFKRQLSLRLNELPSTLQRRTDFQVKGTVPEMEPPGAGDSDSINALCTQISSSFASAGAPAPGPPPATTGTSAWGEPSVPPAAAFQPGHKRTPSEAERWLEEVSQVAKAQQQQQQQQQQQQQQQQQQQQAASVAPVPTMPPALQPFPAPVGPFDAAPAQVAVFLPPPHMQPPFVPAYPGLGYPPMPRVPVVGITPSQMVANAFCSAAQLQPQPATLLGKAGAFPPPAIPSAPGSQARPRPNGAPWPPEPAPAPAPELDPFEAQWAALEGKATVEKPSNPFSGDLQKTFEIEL
Sequence of UniProt O00483 (O00483 whole entry, looked up): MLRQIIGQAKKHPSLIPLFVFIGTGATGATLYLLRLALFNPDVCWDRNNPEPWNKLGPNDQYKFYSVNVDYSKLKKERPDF

log2 fold change, inactive:
NFAT5 isoform 5 (UniProt O94916) 0.019
NQO1 (UniProt P15559) -0.014
OARD1 (UniProt Q9Y530) -0.011
NARS2 (UniProt Q96I59) 0.022
OPA1 isoform 2 (UniProt O60313) 0.022
NFKBIB (UniProt Q15653) -0.058
NCAPH (UniProt Q15003) -0.015
OCRL (UniProt Q01968) 0.168
NNT (UniProt Q13423) 0.012
NEXN (UniProt Q0ZGT2) 0.073
NR3C1 isoform 3 (UniProt P04150) -0.138
NGLY1 (UniProt Q96IV0) 0.015
NUMBL (UniProt Q9Y6R0) -0.06
PAFAH1B3 (UniProt Q15102) -0.008
OLA1 (UniProt Q9NTK5) 0.025
NUMB (UniProt P49757) 0.001
OSBPL3 isoform 2 (UniProt Q9H4L5) 0.018
NFATC2 (UniProt Q13469) -0.029
PARP14 (UniProt Q460N5) 0.067
MTHFD1L (UniProt B7ZM99) 0.01
NSA2 (UniProt O95478) -0.035
NBEAL2 (UniProt Q6ZNJ1) -0.047
NDUFA4 (UniProt O00483) -0.009
NSL1 (UniProt Q96IY1) -0.017
NOB1 (UniProt Q9ULX3) -0.002
OAT (UniProt P04181) 0.066
NEK7 (UniProt Q8TDX7) 0.086
MTFP1 (UniProt Q9UDX5) -0.025
NIPSNAP3A (UniProt Q9UFN0) -0.005
NAA35 (UniProt Q5VZE5) 0
NCAPD2 (UniProt Q15021) 0.025
NUP133 (UniProt Q8WUM0) 0.009
MSI2 (UniProt Q96DH6) 0.039
OGFR (UniProt Q9NZT2) -0.033
MTA1 (UniProt Q13330) -0.022
